Results from publication PMC5540273 (PLoS ONE, 2017).

What was measured:
Settings in all cases: concentration: 1 μM, replicates: in singlicate; n = 1
JNK2 = test system: T1, JNK2
T1 construct: gene MAPK9

JNK3 = test system: T2, JNK3
T2 construct: gene MAPK10

KIT-autoinhibited = test system: KIT-autoinhibited
KIT = test system: KIT
LATS1 = test system: LATS1
LATS2 = test system: LATS2
LCK = test system: LCK
LIMK1 = test system: LIMK1
LIMK2 = test system: LIMK2
LKB1 = test system: T3, LKB1
T3 construct: gene STK11

LOK = test system: T4, LOK
T4 construct: gene STK10

LRRK2 = test system: LRRK2
LTK = test system: LTK
LYN = test system: LYN
LZK = test system: T5, LZK
T5 construct: gene MAP3K13

MAK = test system: MAK
MAP3K15 = test system: MAP3K15
MAP3K1 = test system: MAP3K1
MAP3K2 = test system: MAP3K2
MAP3K3 = test system: MAP3K3
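Also: KINOMEscan kinase panel screen.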

| Structure (SMILES) | %Inh (JNK2) [%] | %Inh (JNK3) [%] | %Inh (KIT-autoinhibited) [%] | %Inh (KIT) [%] | %Inh (LATS1) [%] | %Inh (LATS2) [%] | %Inh (LCK) [%] | %Inh (LIMK1) [%] | %Inh (LIMK2) [%] | %Inh (LKB1) [%] | %Inh (LOK) [%] | %Inh (LRRK2) [%] | %Inh (LTK) [%] | %Inh (LYN) [%] | %Inh (LZK) [%] | %Inh (MAK) [%] | %Inh (MAP3K15) [%] | %Inh (MAP3K1) [%] | %Inh (MAP3K2) [%] | %Inh (MAP3K3) [%] |
| --- | --- | --- | --- | --- | --- | --- | --- | --- | --- | --- | --- | --- | --- | --- | --- | --- | --- | --- | --- | --- |
| CCCNC(=O)Nc1ccc(Oc2ncnc3ccn(C)c23)cc1 | 3 | 0 | 3 | 89 | 44 | 11 | 0 | 0 | 0 | 9 | 47 | 0 | 4 | 30 | 22 | 0 | 0 | 31 | 15 | 0 |
| COc1cccc(-n2cnc3c(N)ncnc32)c1 [SKF-97416] | 27 | 8 | 23 | 12 | 8 | 1 | 10 | 0 | 7 | 60 | 4 | 63 | 0 | 8 | 33 | 10 | 22 | 29 | 35 | 22 |
| O=C(Nc1ccc2c(c1)OCO2)NC1CCN(c2ccnc(NCc3ccc(F)cc3)n2)CC1 [GSK1379859] | 0 | 0 | 0 | 2 | 0 | 0 | 14 | 0 | 21 | 6 | 0 | 0 | 1 | 4 | 0 | 79 | 0 | 8 | 0 | 0 |
| CCS(=O)(=O)c1ccc(OC)c(Nc2ncc(-c3ccc(F)cc3)o2)c1.Cl [GW591947] | 21 | 0 | 0 | 17 | 0 | 0 | 13 | 0 | 0 | 0 | 0 | 0 | 0 | 0 | 0 | 80 | 0 | 0 | 0 | 0 |
| COc1cc2ncn(-c3cc(OCc4ccncc4)c(C(N)=O)s3)c2cc1OC [GSK336313] | 12 | 1 | 0 | 18 | 0 | 8 | 30 | 2 | 18 | 0 | 0 | 0 | 2 | 0 | 0 | 23 | 11 | 25 | 0 | 0 |
| COC(=O)c1c(-c2ccccc2)c2cc(C)ccc2c(=O)n1Cc1ccccc1 | 32 | 48 | 0 | 75 | 0 | 0 | 0 | 5 | 0 | 0 | 0 | 0 | 0 | 7 | 0 | 0 | 0 | 0 | 0 | 0 |
| COc1cccc(C2=C(N(C)c3ccccc3)C(=O)NC2=O)c1 [SB-334865] | 14 | 0 | 0 | 0 | 3 | 0 | 16 | 0 | 0 | 0 | 0 | 0 | 0 | 0 | 32 | 24 | 0 | 1 | 4 | 0 |
| CN(C)c1cc(-c2ccc3c(N)n[nH]c3c2)nc(N)n1 [GSK2219329] | 11 | 4 | 81 | 7 | 0 | 2 | 17 | 0 | 14 | 0 | 0 | 0 | 4 | 0 | 10 | 16 | 0 | 0 | 0 | 0 |
| COc1ccc(CNC(=O)NC2CCN(c3ccnc(Nc4ccc(F)cc4)n3)C2)cc1 (stereo not drawn) [GSK1379706] | 9 | 13 | 3 | 39 | 22 | 27 | 16 | 0 | 29 | 13 | 0 | 23 | 15 | 0 | 71 | 30 | 12 | 2 | 0 | 0 |
| O=C(Nc1n[nH]c2nc(-c3ccccc3)c(Br)cc12)C1CC1 [SB-708998] | 0 | 0 | 9 | 31 | 0 | 0 | 23 | 19 | 12 | 0 | 0 | 29 | 4 | 3 | 0 | 12 | 3 | 0 | 7 | 4 |
| C[C@@H]1CC[C@H](C(=O)NC2CCCCC2)CN1c1cc(-c2ccc3c(N)n[nH]c3c2)nc(N)n1 [GSK2291363] | 30 | 10 | 10 | 27 | 0 | 72 | 24 | 0 | 11 | 23 | 0 | 0 | 0 | 0 | 0 | 25 | 0 | 21 | 20 | 0 |
| FC(F)(F)c1ccc(-c2ncn(CCCN3CCOCC3)c2-c2ccncc2)cc1 [SB-217780] | 53 | 55 | 0 | 20 | 0 | 27 | 0 | 0 | 0 | 23 | 10 | 0 | 23 | 3 | 0 | 29 | 7 | 12 | 8 | 0 |
| COc1cccc(C2=C(Nc3cccc(C(=O)O)c3)C(=O)NC2=O)c1 [SB-390770] | 24 | 17 | 0 | 0 | 0 | 0 | 37 | 0 | 10 | 0 | 22 | 27 | 32 | 0 | 0 | 33 | 1 | 25 | 0 | 3 |
| O=C(Nc1n[nH]c2nc(-c3ccccc3)c(Cl)cc12)C1CC1 [SB-734909] | 32 | 29 | 0 | 51 | 0 | 24 | 3 | 9 | 12 | 37 | 21 | 0 | 0 | 0 | 0 | 3 | 60 | 37 | 14 | 33 |
| O=C(Nc1n[nH]c2cc(-c3ccccc3F)ccc12)C1CC1 [SB-733371] | 16 | 15 | 0 | 10 | 27 | 0 | 6 | 0 | 0 | 30 | 1 | 0 | 0 | 0 | 0 | 0 | 32 | 0 | 0 | 22 |
| CCn1c(-c2ccoc2)nc2cnccc21 [SB-733887] | 0 | 0 | 61 | 5 | 19 | 60 | 35 | 10 | 6 | 0 | 0 | 0 | 1 | 4 | 0 | 18 | 0 | 14 | 3 | 0 |
| Cc1c(Cn2c(C)nn3c(=O)cc(N4CCO[C@H](C)C4)nc23)cccc1C(F)(F)F [GSK2373690] | 27 | 17 | 0 | 13 | 0 | 0 | 15 | 5 | 0 | 0 | 0 | 31 | 0 | 0 | 0 | 0 | 26 | 7 | 2 | 0 |
| OCCCNc1nccc(-c2c(-c3cccc(C(F)(F)F)c3)nn3cc(C(F)(F)F)ccc23)n1 [GW630813] | 13 | 15 | 13 | 2 | 0 | 0 | 0 | 0 | 12 | 16 | 0 | 0 | 4 | 0 | 43 | 16 | 0 | 0 | 0 | 0 |
| CCc1nc(-c2cccc(C)c2)c(-c2ccncc2)s1 | 76 | 90.3 | 0 | 42 | 4 | 0 | 24 | 0 | 0 | 35 | 0 | 0 | 0 | 12 | 0 | 0 | 0 | 0 | 0 | 0 |
| Cc1nnc(-c2ccc(C)c(-c3ccc(C(=O)O)cc3)c2)o1 [GW608005] | 0 | 0 | 0 | 0 | 0 | 0 | 0 | 4 | 0 | 5 | 100 | 46 | 0 | 0 | 0 | 19 | 14 | 0 | 0 | 0 |
| CCC(=O)c1c(-c2ccccc2)c2cc(Cl)ccc2c(=O)n1Cc1cc(S(C)(=O)=O)n(CC(N)=O)n1 | 99 | 99.2 | 4 | 6 | 0 | 0 | 3 | 0 | 0 | 37 | 0 | 8 | 0 | 7 | 0 | 15 | 0 | 0 | 0 | 0 |
